# Assay results reported in PubChem BioAssay (NCATS).
# Several values for one entry are separate records, joined by “and”; a condition that tells them apart may be missing. Identical values can stand only once. Results filed as inconclusive are left out. A structure can be active in one record and inactive in another. Activity calls are given as the source filed them. Unless noted, calls follow the shape of the dose curve; as a rule, active = well fitted curve in either direction with a large enough effect (not every such curve was filed as active); inconclusive = small, poorly fitted or top-dose-only effect, or another doubt; inactive = flat fitted curve, though single readings scatter.
# How the values were obtained:
# [1] = target: Cytochrome P450 1A2 (Homo sapiens) (UniProt P05177); assay: p450-cyp1a2 (AID 410; calls by dose curve; also: potency is read from the fitted curve at half-maximal effect;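 as to activity change, negative = inhibition: -100% = full effect of reference inhibitor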)
# Outline: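 Human CYP1A2 (20nM) demethylated Luciferin-ME at its Km (100uM) in 100mM KPO4. After 10 min compound preincubation, NADPH regeneration ran the reaction 60 min at room temperature. Luciferin was read by luminescence, normalized to 57 uM furafylline.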
# [2] = Cell Viability - BJ (AID 421; calls by dose curve;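 also: potency is read from the fitted curve at half-maximal effect; cells exposed to compound for 40 hours at 37 °C before readout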); conditions: BJ fibroblast viability, qHTS
# Outline: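 Cytotoxicity in human BJ foreskin fibroblasts is scored as loss of cellular ATP after a 40-hour exposure, measured by luciferase luminescence. Controls are DMSO and 100 uM tamoxifen.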
# [3] = Cell Viability - Jurkat (AID 426;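 active = dose-dependent loss of cell ATP signal giving a full or clear fitted curve, ranked by lower potency value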; also: potency is read from the fitted curve at half-maximal effect); conditions: qHTS
# Outline: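 Jurkat (clone E6-1, human T-cell leukemia) cells, 5000/well in complete medium, were exposed to compound for 40 hr at 37 °C. Viability was read as intracellular ATP by CellTiter-Glo luminescence; AC50 came from Hill fits of concentration-response data.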
# [4] = Cell Viability - Hek293 (AID 427;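 active = compounds whose dose-response curve shows a full or clear partial loss of cell viability, called from curve shape rather than a numeric limit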;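 also: potency is read from the fitted curve at half-maximal effect; cells exposed to compound for 40 hours at 37 °C before reading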); conditions: qHTS
# Outline: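 qHTS, human embryonic kidney (adenovirus-transformed) cells; 40 hr cpd, 37 °C; CellTiter-Glo ATP luminescence. Norm: DMSO = 0, 100 uM tamoxifen = 100% inhibition. Hill-fit AC50.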
# [5] = Cell Viability - HepG2 (AID 433; calls by dose curve;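 also: potency is read from the fitted curve at half-maximal effect; potency for ATP loss meaning cytotoxicity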); conditions: qHTS
# Outline: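 HepG2 hepatocellular carcinoma cells (1500/well) were treated with compounds for 40 h at 37 °C in complete medium; intracellular ATP was read by CellTiter-Glo luminescence. Data were normalized to DMSO and 100 uM tamoxifen, and AC50 came from Hill fits.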
# [6] = Cell Viability - MRC5 (AID 434; calls by dose curve;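 also: potency is read from the fitted curve at half-maximal effect; potency reflects cytotoxicity seen as loss of intracellular ATP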); conditions: MRC5 lung fibroblast viability, qHTS
# Outline: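 MRC5 normal human lung fibroblasts, 1500 cells/well, exposed to compound for 40 hr at 37 C. Cellular ATP was read by CellTiter-Glo luminescence; data normalized to DMSO and 100 uM tamoxifen, with AC50 from Hill fits.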
# [7] = Cell Viability - SK-N-SH (AID 435; calls by dose curve;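 also: potency is read from the fitted curve at half-maximal effect; compound exposure lasted 40 h at 37 °C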); conditions: SK-N-SH neuroblastoma cell viability qHTS
# Outline: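 SK-N-SH human neuroblastoma cells (1500/well) were exposed to compounds in complete medium for 40 h at 37 °C, and intracellular ATP was then measured by CellTiter-Glo luminescence. AC50 was taken from Hill fits, normalized to DMSO and 100 uM tamoxifen.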
# [8] = NFAT Signaling Pathway (AID 444); conditions: Jurkat NFAT-bla M1, carbachol, beta-lactamase ratio, 5 h;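 also: carbachol stimulus at about its EC50 of 1 µM final; % is scaled to controls: 0 for no effect and ±100 for the full control effect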
# Outline: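 Jurkat cells with NFAT-driven β-lactamase reporter and co-expressed M1 receptor, stimulated with carbachol (final 1 uM, ~EC50), compound titration, 5 h at 37 °C. CCF4 loaded 1 h at RT; 460/530 nm ratio gave %activity and AC50.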
# [9] = Stat Signaling Pathway (AID 446);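 also: ME-180 cervical cancer cells given 40 pM IL-6 alongside compound; SIE-controlled beta-lactamase reporter measured as 460/530 nm FRET emission ratio; % is scaled to controls: 0 for no effect and ±100 for the full control effect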
# Outline: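 Screening format detects activators and inhibitors alike: ME-180 SIE-bla cells stimulated at 40 pM IL-6 for 5 hrs with compound, then dual-emission beta-lactamase read at 405 nm excitation.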
# [10] = target: Mitogen-activated protein kinase 10 (Mus musculus) (UniProt Q61831); assay: JNK3 AlphaScreen Assay (AID 530);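 also: kinase came from lysate of stimulated human HepG2 cells; signal reports phosphorylation of biotinylated GST-cJun 1-79 at Ser73 with 10 µM ATP; % is scaled to controls: 0 for no effect and ±100 for the full control effect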
# Outline: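 qHTS format: compounds tested as titrations against IL-1beta/TNF-alpha-activated HepG2 lysate JNK3 with biotin-GST-cJun substrate and 10 uM ATP at room temperature. Loss of anti-phospho-cJun AlphaScreen signal indicates inhibition.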
# [11] = Cell Viability - N2a (AID 540; active = well fitted curve in the direction sought with a large enough effect; an effect the other way counts as inactive or inconclusive;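 also: plate controls were DMSO alone for no effect and tamoxifen control for full effect; nearly all actives have a fitted effect of over 45% in size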); conditions: N2a mouse neuroblastoma cell viability; activity change, negative = cytotoxicity: at 92.2 µM (top of the series)
# Outline: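 Mouse neuroblastoma N2a cells (1500/well) were preincubated 5 hr at 37 °C, then exposed to compounds for 40 hr at 37 °C in complete medium. Viability was read as intracellular ATP by CellTiter-Glo luminescence; AC50 from Hill fits.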
# [12] = Cell Viability - NIH 3T3 (AID 541; active = well fitted curve in the direction sought with a large enough effect; an effect the other way counts as inactive or inconclusive; also: nearly all actives have a fitted effect of over 25% in size; also: potency is read from the fitted curve at half-maximal effect;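 as to activity change, negative = cytotoxicity: plate controls were DMSO alone for no effect and tamoxifen positive control for full effect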); conditions: NIH 3T3 cell viability, qHTS; activity change, negative = cytotoxicity: at 92.2 µM (top of the series)
# Outline: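 NIH 3T3 mouse embryo fibroblasts (1000 cells/well) were plated in complete medium and treated with compound for 40 hr at 37 °C. Viability was read as intracellular ATP by CellTiter-Glo luminescence; AC50 values came from Hill-equation fits of concentration-response data.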
# [13] = Cell Viability - HUV-EC-C (AID 542; active = well fitted curve in the direction sought with a large enough effect; an effect the other way counts as inactive or inconclusive; also: % is scaled to controls: 0 for no effect and ±100 for the full control effect; nearly all actives have a fitted effect of over 35% in size)
# Outline: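 HUV-EC-C normal human vascular endothelial cells, 1000 cells/well, pre-incubated 5 hr at 37 °C, then exposed to compounds for 40 hr at 37 °C in complete medium. Viability measured as intracellular ATP by CellTiter-Glo luminescence; AC50 from Hill fits.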
# [14] = Cell Viability - H-4-II-E (AID 543; active = well fitted curve in the direction sought with a large enough effect; an effect the other way counts as inactive or inconclusive; also: % is scaled to controls: 0 for no effect and ±100 for the full control effect; nearly all actives have a fitted effect of over 35% in size)
# Outline: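 Rat hepatoma H-4-II-E cells (1500/well) were plated, incubated 5 hr at 37 °C, then exposed to compounds for 40 hr at 37 °C. Cellular ATP was read by CellTiter-Glo luminescence; AC50 came from Hill-equation fits of concentration-response data.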
# [15] = Cell Viability - SH-SY5Y (AID 544; active = well fitted curve in the direction sought with a large enough effect; an effect the other way counts as inactive or inconclusive; also: nearly all actives have a fitted effect of over 55% in size; also: potency is read from the fitted curve at half-maximal effect;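 as to viability change, negative = cytotoxic: 0% = DMSO alone and -100% = 100 µM tamoxifen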); conditions: SH-SY5Y neuroblastoma cell viability; viability change, negative = cytotoxic: at 92.2 µM (top of the series)
# Outline: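 Human neuroblastoma SH-SY5Y cells (1500/well) in complete medium were exposed to compounds for 40 hr at 37 °C; intracellular ATP was then quantified by CellTiter-Glo luminescence after 20 min at room temperature. AC50 came from Hill-equation concentration-response fits.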
# [16] = Cell Viability - Renal Proximal Tubule (AID 545; active = well fitted curve in the direction sought with a large enough effect; an effect the other way counts as inactive or inconclusive;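 also: 0% = DMSO only and -100% = 100 µM tamoxifen; nearly all actives have a fitted effect of over 40% in size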)
# Outline: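 Primary rat renal proximal tubule cells (1000/well) were treated with compounds for 40 hr at 37 °C in complete medium. Intracellular ATP was measured by CellTiter-Glo luminescence, and AC50 values came from Hill-equation fits of concentration-response data.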
# [17] = target: Glucocorticoid receptor (Homo sapiens) (UniProt P04150); assay: GR-GFP Redistribution (AID 450;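 active = compounds whose dose series gives a full or clear partial fitted curve of increased nuclear translocation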; also: potency is read from the fitted curve at half-maximal effect); conditions: U2OS GR-GFP nuclear translocation, laser cytometry, 2 h
# [18] = target: Glucocorticoid receptor (Homo sapiens) (UniProt P04150); assay: GR-EFC Redistribution (AID 451; calls by dose curve; also: potency is read from the fitted curve at half-maximal effect); conditions: CHO-K1 GR-EFC translocation, beta-gal luminescence, 2 h
# Outline: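 CHO-K1 cells expressing nuclear EA and GR-ED fragments of b-gal; compounds titrated up to 46 uM final, 2 h at 37 C. GR nuclear translocation read as complemented b-gal luminescence after 1 h RT detection.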
# [19] = AP1 Signaling Pathway (AID 357); also: % is scaled to controls: 0 for no effect and ±100 for the full control effect
# Outline: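 AP-1-bla ME-180 cells with beta-lactamase reporter under AP-1 response element, stimulated with EC50 EGF; compounds titrated, 5 hours at 37 degrees Celsius. CCF4 read at 460/530 nm ratio; positive and negative modulators judged by AC50.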
# Chain of Glucocorticoid receptor (Homo sapiens) (P04150 whole entry, looked up, the tested form may be a part): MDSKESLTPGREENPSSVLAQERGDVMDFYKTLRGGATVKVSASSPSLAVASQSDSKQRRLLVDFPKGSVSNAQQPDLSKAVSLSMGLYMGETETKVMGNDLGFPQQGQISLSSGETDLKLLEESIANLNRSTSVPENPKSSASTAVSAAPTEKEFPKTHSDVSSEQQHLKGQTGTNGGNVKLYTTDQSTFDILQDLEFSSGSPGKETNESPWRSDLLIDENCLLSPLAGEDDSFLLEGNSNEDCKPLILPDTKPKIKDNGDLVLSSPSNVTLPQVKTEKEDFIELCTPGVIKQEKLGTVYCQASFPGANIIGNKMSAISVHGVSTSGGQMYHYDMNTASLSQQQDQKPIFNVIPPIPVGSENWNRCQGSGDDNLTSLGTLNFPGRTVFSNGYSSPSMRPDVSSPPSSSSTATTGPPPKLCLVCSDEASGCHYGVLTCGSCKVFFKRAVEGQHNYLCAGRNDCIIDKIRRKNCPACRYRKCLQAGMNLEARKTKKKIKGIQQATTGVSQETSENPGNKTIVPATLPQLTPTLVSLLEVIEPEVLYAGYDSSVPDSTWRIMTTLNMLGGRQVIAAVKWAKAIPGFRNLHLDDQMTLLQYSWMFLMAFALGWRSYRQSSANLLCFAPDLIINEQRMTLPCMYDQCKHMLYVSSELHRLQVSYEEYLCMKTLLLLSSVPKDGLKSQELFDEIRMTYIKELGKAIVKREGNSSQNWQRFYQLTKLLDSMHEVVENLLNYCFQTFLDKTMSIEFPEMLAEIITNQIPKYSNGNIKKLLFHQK
# Chain of Cytochrome P450 1A2 (Homo sapiens) (P05177 whole entry, looked up): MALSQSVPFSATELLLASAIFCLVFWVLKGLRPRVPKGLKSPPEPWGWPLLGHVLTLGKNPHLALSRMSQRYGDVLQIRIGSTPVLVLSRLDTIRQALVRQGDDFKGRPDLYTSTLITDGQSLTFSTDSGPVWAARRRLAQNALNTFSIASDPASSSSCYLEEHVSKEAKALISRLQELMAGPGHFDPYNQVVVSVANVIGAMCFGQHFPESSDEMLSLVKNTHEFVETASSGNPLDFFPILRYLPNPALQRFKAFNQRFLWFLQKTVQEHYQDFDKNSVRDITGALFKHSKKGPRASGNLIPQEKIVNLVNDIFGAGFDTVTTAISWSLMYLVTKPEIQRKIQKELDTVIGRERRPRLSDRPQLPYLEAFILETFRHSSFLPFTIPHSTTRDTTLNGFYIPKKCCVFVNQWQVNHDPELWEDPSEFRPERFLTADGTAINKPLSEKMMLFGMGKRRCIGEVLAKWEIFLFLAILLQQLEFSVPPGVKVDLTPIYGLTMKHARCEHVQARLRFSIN
structure (smiles),measurement,setting,value
Cn1c(=O)c2[nH]cnc2n(C)c1=O,Potency,[1],inactive
same,Potency,[2],> 92 µM (inactive)
same,Potency,[3],> 92 µM (inactive)
same,Potency,[4],> 92 µM (inactive)
same,Potency,[5],> 92 µM (inactive)
same,Potency,[6],> 92 µM (inactive)
same,Potency,[7],> 92 µM (inactive)
same,"activity change, negative = inhibition",[8]; at 17.2 µM (top of the series),-8.18% (inactive) and -8.96% (inactive) and 7.57% (inactive)
same,"activity change, negative = inhibition",[8]; at 38 µM (top of the series),8.38% (inactive)
same,outcome,[9],inactive
same,outcome,[10],inactive
same,"activity change, negative = cytotoxicity",[11],8.85% (inactive)
same,Potency,[12],inactive
same,outcome,[13],inactive
same,Potency,[14],inactive
same,Potency,[15],inactive
same,Potency,[16],inactive
Cn1c(=O)c2c(ncn2C)n(C)c1=O,Potency,[1],inactive
same,Potency,[2],> 92 µM (inactive)
same,Potency,[3],> 92 µM (inactive)
same,Potency,[4],> 92 µM (inactive)
same,Potency,[5],> 92 µM (inactive)
same,Potency,[6],> 92 µM (inactive)
same,Potency,[7],> 92 µM (inactive)
same,"activity change, negative = inhibition",[8]; at 38 µM (top of the series),3.94% (inactive)
same,outcome,[9],inactive
same,Potency,[17],> 46 µM (inactive)
same,Potency,[18],> 46 µM (inactive)
same,outcome,[10],inactive
same,"activity change, negative = cytotoxicity",[11],4.95% (inactive)
same,Potency,[12],inactive
same,outcome,[13],inactive
same,Potency,[14],inactive
same,Potency,[15],inactive
same,Potency,[16],inactive
Nc1nc2c(ncn2COC(CO)CO)c(=O)[nH]1,Potency,[1],inactive
same,"activity change, negative = inhibition",[8]; at 17.2 µM (top of the series),3.07% (inactive)
same,"activity change, negative = inhibition",[8]; at 38 µM (top of the series),-0.352% (inactive)
same,outcome,[9],inactive
same,Potency,[17],> 46 µM (inactive) and > 20.6 µM (inactive)
same,Potency,[18],> 46 µM (inactive) and > 20.6 µM (inactive)
same,outcome,[10],inactive
O=c1c(-c2ccc(O)cc2)coc2cc(O)cc(O)c12,Potency,[1],10 µM (active) and 5.01 µM (active)
same,Potency,[2],> 92 µM (inactive)
same,Potency,[4],> 92 µM (inactive)
same,Potency,[5],> 92 µM (inactive)
same,Potency,[6],> 92 µM (inactive)
same,"activity change, negative = inhibition",[8]; at 38 µM (top of the series),-8.04% (inactive)
same,outcome,[9],inactive
same,Potency,[17],> 46 µM (inactive)
same,Potency,[18],> 46 µM (inactive)
same,outcome,[10],inactive
same,"activity change, negative = cytotoxicity",[11],0.0672% (inactive)
same,Potency,[12],25.1 µM (active)
same,outcome,[13],inactive
same,"viability change, negative = cytotoxic",[15],-86.9% (active)
NC(=O)NO,outcome,[19],inactive
same,"activity change, negative = inhibition",[8]; at 38 µM (top of the series),9.2% (inactive)
same,outcome,[9],inactive
same,Potency,[17],> 46 µM (inactive)
same,Potency,[18],> 46 µM (inactive)
same,outcome,[10],inactive
CN(C)C(=O)C(CCN1CCC(O)(c2ccc(Cl)cc2)CC1)(c1ccccc1)c1ccccc1,outcome,[19],inactive
same,"activity change, negative = inhibition",[8]; at 17.2 µM (top of the series),-23.1% (inactive)
same,"activity change, negative = inhibition",[8]; at 38 µM (top of the series),-13.2% (inactive)
same,outcome,[9],inactive
same,Potency,[17],> 46 µM (inactive) and > 20.6 µM (inactive)
same,Potency,[18],> 46 µM (inactive) and > 20.6 µM (inactive)
same,outcome,[10],inactive
CC(COc1ccccc1)N(CCCl)Cc1ccccc1 (stereo unspecified),outcome,[19],inactive
same,Potency,[2],> 92 µM (inactive)
same,Potency,[5],38.6 µM (active)
same,Potency,[6],> 92 µM (inactive)
same,outcome,[9],inactive
same,Potency,[17],> 20.6 µM (inactive)
same,outcome,[10],inactive
same,"activity change, negative = cytotoxicity",[11],-85.6% (active)
same,Potency,[15],31.6 µM (active)
Nc1c2c(nc3ccccc13)CCCC2,outcome,[19],inactive
same,Potency,[1],3.16 µM (active) and 794 nM (active) and 501 nM (active)
same,Potency,[2],> 92 µM (inactive)
same,Potency,[4],> 92 µM (inactive)
same,Potency,[5],> 92 µM (inactive)
same,Potency,[6],> 92 µM (inactive)
same,Potency,[7],> 92 µM (inactive)
same,outcome,[9],inactive
same,outcome,[10],inactive
same,"activity change, negative = cytotoxicity",[11],-21.2% (inactive)
same,Potency,[12],inactive
same,outcome,[13],inactive
same,Potency,[15],inactive
same,Potency,[16],inactive
Cc1ccc(C(=O)Nc2ccc(S(=O)(=O)O)c3cc(S(=O)(=O)O)cc(S(=O)(=O)O)c23)cc1NC(=O)c1cccc(NC(=O)Nc2cccc(C(=O)Nc3cc(C(=O)Nc4ccc(S(=O)(=O)O)c5cc(S(=O)(=O)O)cc(S(=O)(=O)O)c45)ccc3C)c2)c1,"activity change, negative = inhibition",[8]; at 38 µM (top of the series),-19.8% (inactive)
same,Potency,[17],> 46 µM (inactive)
same,Potency,[18],> 46 µM (inactive)
same,outcome,[10],inactive
Clc1ccc(C(c2ccccc2Cl)C(Cl)Cl)cc1 (stereo unspecified),Potency,[5],> 92 µM (inactive)
same,"activity change, negative = cytotoxicity",[11],-100% (active)
same,Potency,[12],inactive
same,outcome,[13],inactive
same,Potency,[16],inactive
OCCN1CCN(CCCN2c3ccccc3Sc3ccc(C(F)(F)F)cc32)CC1,outcome,[9],inactive
same,Potency,[17],> 46 µM (inactive) and > 20.6 µM (inactive)
same,Potency,[18],> 46 µM (inactive) and > 20.6 µM (inactive)
same,outcome,[10],inactive
Cc1cc(C(C)(C)C)cc(C)c1CC1=NCCN1,Potency,[1],inactive
same,outcome,[9],inactive
same,Potency,[17],> 46 µM (inactive) and > 20.6 µM (inactive)
same,Potency,[18],> 46 µM (inactive) and > 20.6 µM (inactive)
same,outcome,[10],inactive
CCCNCC(O)COc1ccccc1C(=O)CCc1ccccc1 (stereo unspecified),outcome,[9],inactive
CN1CCN(CCCN2c3ccccc3Sc3ccc(Cl)cc32)CC1,Potency,[1],1 µM (active) and 2.51 µM (active)
same,"activity change, negative = inhibition",[8]; at 17.2 µM (top of the series),-28.9% (inactive)
same,outcome,[9],inactive
same,outcome,[10],inactive
Cn1ccc2cc3c(cc21)CCN3C(=O)Nc1cccnc1,Potency,[1],25.1 nM (active) and 3.98 nM (active)
same,"activity change, negative = inhibition",[8]; at 38 µM (top of the series),-1.4% (inactive)
same,outcome,[9],inactive
same,Potency,[17],> 46 µM (inactive)
same,Potency,[18],> 46 µM (inactive)
same,outcome,[10],inactive
CN1CCN(C2=Nc3cc(Cl)ccc3Nc3ccccc32)CC1,"activity change, negative = inhibition",[8]; at 38 µM (top of the series),-49.7% (active)
same,outcome,[9],inactive
same,Potency,[17],> 46 µM (inactive) and > 20.6 µM (inactive) and 2.68 µM (active)
same,Potency,[18],> 46 µM (inactive) and > 20.6 µM (inactive)
same,outcome,[10],inactive
